Results reported in PubChem BioAssay (NCATS).
Results filed as inconclusive are left out. Activity calls are given as the source filed them. Unless noted, the call rests on the fitted dose curve; in most records, active means well fitted curve in the direction sought with a large enough effect; inconclusive means small, poorly fitted or top-dose-only effect, or another doubt; inactive means no such curve, though single readings can be large; an effect the other way counts as inactive or inconclusive.

Legend:
[1] = target: Glutathione peroxidase 1 (Homo sapiens) (UniProt P07203); experiment: Primary qHTS Assay for Inhibitors of Recombinant Selenoprotein Glutathione Peroxidase 1 (GPX1) (AID 1845191); further: nearly all actives have a fitted effect of over 65% in size; further: potency means the concentration at half of the fitted maximal effect; on activity, negative = inhibition: on the % scale 0 is the no-effect control and ±100 the full control effect
Sequence of Glutathione peroxidase 1 (Homo sapiens) (P07203 whole entry, looked up): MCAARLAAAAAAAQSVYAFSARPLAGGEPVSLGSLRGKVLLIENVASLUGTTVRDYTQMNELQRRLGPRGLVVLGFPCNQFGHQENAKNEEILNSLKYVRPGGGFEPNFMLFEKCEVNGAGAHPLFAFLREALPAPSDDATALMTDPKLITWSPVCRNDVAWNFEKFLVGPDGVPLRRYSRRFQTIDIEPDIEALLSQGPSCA
Summary of the method: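 GR-coupled assay: compounds preincubated 30 min at room temperature with GPX1, then reaction started with CHP; final 10 nM GPX1, 1 mM GSH, 0.5 mM CHP, 0.5 mM NADPH, 100 nM GR, 0.01% BSA, pH 7.5 Tris buffer. NADPH fluorescence (340/450 nm) read at 0 and 15 min.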

[2] = target: Phospholipid hydroperoxide glutathione peroxidase GPX4 (Homo sapiens) (UniProt P36969); experiment: Primary qHTS Assay for Inhibitors of Recombinant Selenoprotein Glutathione Peroxidase 4 (GPX4) (AID 1845192); further: nearly all actives have a fitted effect of over 65% in size; on activity change, negative = inhibition: series mostly up to about 50 µM; on the % scale 0 is the no-effect control and ±100 the full control effect
Sequence of Phospholipid hydroperoxide glutathione peroxidase GPX4 (Homo sapiens) (P36969 whole entry, looked up): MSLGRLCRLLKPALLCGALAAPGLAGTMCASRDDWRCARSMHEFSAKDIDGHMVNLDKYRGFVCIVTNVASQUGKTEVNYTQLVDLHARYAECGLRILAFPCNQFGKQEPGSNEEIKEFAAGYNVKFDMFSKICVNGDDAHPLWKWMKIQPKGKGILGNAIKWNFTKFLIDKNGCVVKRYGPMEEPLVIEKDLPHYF
Summary of the method: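 GR-coupled assay: recombinant GPX4 preincubated 30 min with compound at room temperature; final 200 nM GPX4, 1 mM GSH, 0.5 mM cumene hydroperoxide, 0.5 mM NADPH, 100 nM GR, 0.01% BSA, pH 7.5 Tris. NADPH fluorescence (340/450 nm) read at 0 and 15 min.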

[3] = target: Luciferin 4-monooxygenase (Photinus pyralis) (UniProt P08659); experiment: Primary firefly luciferase (FLuc) qHTS assay for identification of artifact compounds. (AID 1845220); further: nearly all actives have a fitted effect of over 60% in size;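 on activity change, negative = inhibition: series mostly up to about 54 µM; plate controls were DMSO vehicle for no effect and no enzyme for full effect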
Summary of the method: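 Titrated compounds were incubated 15 min at RT, protected from light, with luciferin and ATP at 10 uM; reaction started with 10 nM FLuc, luminescence imaged at 5 min, and concentration-response fitted by Hill equation.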

[4] = Primary fluorescence-based thiol-reactive (MSTI) qHTS assay for identification of artifact compounds. (AID 1845221);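 further: series mostly up to about 54 µM; thiol-reactive compounds lower the probe fluorescence signal; nearly all actives have a fitted effect of over 65% in size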
Summary of the method: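 One-hour, room-temperature, dark incubation of compound with 4 uM MSTI in PBS (pH 7.4, 2% DMSO) precedes a fluorescence read at 525 nm excitation, 598 nm emission; Hill-equation fitting yields concentration-response values.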

[5] = Primary redox qHTS assay for identification of artifact compounds. (AID 1845223);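 further: 0% = DMSO and 100% = reference compound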
Summary of the method: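 Amplex Red (25 uM) and HRP (250 mU/mL) in HBSS, with compounds for 15 min, then 250 uM DTT for 30 min, room temperature, dark. Fluorescence 525/598 nm read; normalized to DMSO and 10 uM DA3003; Hill fit.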

[6] = tested on: Nanoluciferase (engineered Oplophorus gracilirostris luciferase); experiment: Primary Nanoluciferase (NLuc) qHTS assay for identification of artifact compounds. (AID 1845222);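 further: NLuc secreted into diluted conditioned medium of S16 cells; series mostly up to about 54 µM; 0% = DMSO and -100% = no enzyme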
Summary of the method: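 qHTS format, against NLuc in S16 cell-conditioned medium. Nano-Glo substrate 1:100 was added after 15 min at room temperature. Luminescence was taken after a further 5 min.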

[7] = qHTS drug screen for cell cycle checkpoint inhibitors in PARPi-resistant BRCA-mutant ovarian cancer cell lines. (AID 1963452; calls by dose curve); details: PEO1/OlaR viability, CellTiter-Glo luminescence, 96 h, stronger effect = lower value
Summary of the method: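 PEO1, PEO4 and PEO1/OlaR ovarian cancer cells, 600 per well, exposed 96 h at 37C to a dilution series. Viability read by CellTiter-Glo luminescence, normalized to DMSO and empty wells; activity summarized as Z-AUC.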

[8] = measured here: PEO1 parental Z-AUC

CC(C)N(CCCCOCC(=O)NS(C)(=O)=O)c1cnc(-c2ccccc2)c(-c2ccccc2)n1
inactive: Potency [1] | Potency [2] | Potency [3] | Potency [4] | Potency [5]

O=C(/C=C\n1cnc(-c2cc(C(F)(F)F)cc(C(F)(F)F)c2)n1)N1CC(F)(F)C1
-1.38: Z-AUC ([7]; measured here: PEO4 Z-AUC)
inactive: Potency [1] | Potency [2] | Potency [3] | Potency [4] | Potency [6] | Z-AUC [7] -0.848
-1.85: Z-AUC [7, 8]

COCCN1CCN(Cc2ccc(-c3n[nH]c4c3C(=O)c3c(NC(=O)NN5CCOCC5)cccc3-4)cc2)CC1
0.701: Z-AUC [7, 8]
0.00286: Z-AUC ([7]; measured here: PEO4 Z-AUC)
inactive: Potency [1] | Potency [2] | Potency [3] | Potency [4] | Potency [6] | Potency [5] | Z-AUC [7] 0.43

CCCN1CCN(c2ccc(C(=O)NC3(C(=O)NCC#N)CCCCC3)cc2)CC1
0.558: Z-AUC ([7]; measured here: PEO4 Z-AUC)
0.728: Z-AUC [7, 8]
inactive: Potency [1] | Potency [2] | Potency [3] | Potency [4] | Potency [6] | Z-AUC [7] 0.959

C=C1C(OC2OCC(O)C(O)C2O)CC2C(C)(C)C(O)CCC2(C)C1CC/C(C)=C\CO (configuration not stated)
inactive: Potency [1] | Potency [2] | Potency [3] | Potency [6]

COC(=O)N[C@@H](C)CNc1nccc(-c2cn(C(C)C)nc2-c2cc(Cl)cc(NS(C)(=O)=O)c2F)n1
inactive: Potency [1] | Potency [2] | Potency [3] | Potency [4] | Potency [6] | Z-AUC [7] -0.294
-0.151: Z-AUC [7, 8]
-0.157: Z-AUC ([7]; measured here: PEO4 Z-AUC)

C[C@@H]1CC[C@]2(C(=O)O)CC[C@]3(C)C(=CCC4[C@@]5(C)C[C@@H](O)[C@H](O)[C@@](C)(CO)C5CC[C@]43C)C2[C@]1(C)O (some centres not stated)
inactive: Potency [1] | Potency [2] | Potency [3] | Potency [6]

COc1c(/C=C/C(C)(C)O)ccc2c1C(=O)OCc1cc(C)cc(O)c1O2
inactive: Potency [1] | Potency [2] | Potency [3] | Potency [6]

COc1cc(C(=O)OC[C@H]2O[C@@H](Oc3ccccc3/C=C/C(=O)O)[C@H](O)[C@@H](O)[C@@H]2O)cc(OC)c1OC
inactive: Potency [1] | Potency [2] | Potency [3] | Potency [6]

CC(O)/C=C/C1OC(=O)CC1Nc1ccc(C(=O)O)cc1 (configuration not stated)
inactive: Potency [1] | Potency [2] | Potency [3] | Potency [6]

CC(C)(C)Nc1nc(Nc2ccc(C(N)=O)cc2)cc(N)c1C#N
active: Potency [1] 22.7 µM
inactive: Potency [2] | Potency [3] | Potency [6]

COC(=O)C1=C2Nc3ccccc3C23CCN2CCCC(C(C)O)(C1)C23 (configuration not stated)
inactive: Potency [1] | Potency [2] | Potency [3] | Potency [6]

COc1cc(N)c(Cl)cc1C(=O)NC[C@@H]1CCN2CCC[C@@H]12
inactive: Potency [1] | Potency [2] | Potency [3] | Potency [6]

COc1ccc(/C=C/C(=O)O[C@H]2[C@H](O[C@H]3[C@@H]4C=CO[C@@H](O[C@@H]5O[C@H](CO)[C@@H](O)[C@H](O)[C@H]5O)[C@@H]4[C@@]4(CO)O[C@@H]34)O[C@@H](C)[C@H](O)[C@H]2OC(C)=O)cc1
inactive: Potency [1] | Potency [2] | Potency [3] | Potency [6]

C[C@@H]1O[C@@H](O[C@H]2[C@H](O)[C@@H](O)[C@H](O[C@H]3[C@H](O[C@H]4CC[C@@]5(C)C(=CC[C@@H]6C5CC[C@]5(C)[C@@H]7[C@H](C[C@@H]65)O[C@]5(CC[C@@](C)(CO[C@@H]6O[C@H](CO)[C@@H](O)[C@H](O)[C@H]6O)O5)[C@H]7C)C4)O[C@H](CO)[C@@H](O)[C@@H]3O)O[C@@H]2CO)[C@H](O)[C@H](O)[C@H]1O (some centres not stated)
inactive: Potency [1] | Potency [2] | activity change, negative = inhibition [3] -0.0839% [at 11.6 µM] | activity, negative = inhibition [6] 1.75% [at 11.6 µM]

C/C=C/C(O)C1OC(=O)CC1Nc1ccc(C(=O)O)cc1 (configuration not stated)
inactive: Potency [1] | Potency [2] | Potency [3] | Potency [6]

C[C@@H]1CCC/C=C/[C@H]2CC(=O)C[C@@H]2[C@@H](O)/C=C/C(=O)O1
inactive: Potency [1] | Potency [2] | Potency [3] | Potency [6]

CC1(C)C=CN2C(=O)C3=CCCN3C(=O)[C@@H]2C[C@@]12Nc1ccccc1C2=O
inactive: Potency [1] | Potency [2] | Potency [3] | Potency [6]

CC(C)=CCC/C(C)=C/Cc1ccc(O)c(C2OC(=O)c3cc(C(=O)O)cc(O)c32)c1O (configuration not stated)
inactive: Potency [1] | Potency [2] | Potency [3] | Potency [6]

CC(CO)C1CCC2(C)CC3C(CO)CC(O)C3C(C)(O)C/C=C/12 (configuration not stated)
inactive: Potency [1] | Potency [2] | Potency [3] | Potency [6]

C=CC1(C)C=C2C(=O)OC(=O)C3=C(CCCC3(C)C)C2(O)CC1 (configuration not stated)
inactive: Potency [1] | Potency [2] | Potency [3] | Potency [6] | Potency [5]

O=S(=O)(Nc1ccccn1)c1ccc(N=Cc2c(O)[nH]c3ccc4ncsc4c23)cc1
inactive: outcome [1] inactive [at 9.52 µM] | outcome [2] inactive [at 9.73 µM] | outcome [3] inactive [at 11.6 µM] | activity, negative = inhibition [6] -7.47% [at 11.6 µM] | redox activity (% of DA3003) [5] -4.81% [at 11.5 µM]

CC1(C)CCCC2(C)C(CO)C(CO)=CCC12 (configuration not stated)
inactive: Potency [1] | Potency [2] | Potency [3] | Potency [6] | Potency [5]

C=C1C(O)C[C@@H]2C(C(=O)O)=CO[C@@H](O[C@@H]3O[C@H](CO)[C@@H](O)[C@H](O)[C@H]3OC(=O)c3ccc(O)cc3)[C@H]12 (some centres not stated)
inactive: Potency [1] | Potency [2] | Potency [3] | Potency [6] | Potency [5]

COc1ccc(N2CCOCC2)c2sc(NC(=O)N3CCC(C)(O)CC3)nc12
inactive: Potency [1] | Potency [2] | Potency [3] | Potency [6]
